Test system: LYPLA1
Experiment: LYPLA1 enzyme kinetics with inhibitors – biochemical, substrate-based fluorescence, Ki, Km, late-stage follow-up (AID 651998)
Settings: recombinant LYPLA1, resorufin acetate hydrolysis fluorescence, Ki from Cheng-Prusoff

Q: Which Ki does the source give for `O=C(CN1CCN(C(=O)c2ccco2)CC1)Nc1cc(C(F)(F)F)ccc1Cl` here?
A: 300 nM

From PubChem BioAssay AID651998 (The Scripps Research Institute Molecular Screening Center, 2013)
